For eight compounds, Potency results are on record in PubChem BioAssay (Tox21).

Where “and” joins values, the source holds several entries; their conditions need not be identical. Equal entries are not always repeated. Records with an inconclusive call do not appear. A structure can be active in one record and inactive in another. Calls of active or inactive are those of the source. Unless noted, calls come from the whole dose curve.

Assay [1] is described as follows: Nuclear factor erythroid 2-related factor 2/antioxidant responsive element (Nrf2/ARE) small molecule agonists: qHTS cell viability counter screen in human keratinocytes (AID 1919968; active = well fitted curve in the direction sought with a large enough effect in the repeat runs; an effect the other way counts as inactive or inconclusive; note: nearly all actives have a fitted effect of over 55% in size). In outline:
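Seed 1,500 KeratinoSens cells per well, then incubate 5 h at 37 C/5% CO2. Add compounds in DMSO and incubate 23 h. Add CellTiter-Fluor, wait 1 h and read fluorescence.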
(In general: In qHTS, concentration-response curves come from the screen itself.)

Assay [2] has as its target Gonadotropin-releasing hormone receptor (Homo sapiens) (UniProt P30968). In words: Human gonadotropin-releasing hormone receptor (GnRHR) small molecule agonists, calcium flux assay in GnRHR-HEK293 cells (AID 1920063). Note: nearly all actives have a fitted effect of over 35% in size. In outline: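 Cells: HEK293 stably expressing human GnRHR. Steps: overnight (18 h) culture, 1 h calcium dye loading at 37 C, compound addition, kinetic fluorescence read at 480/540 nm. Each compound tested at 15 concentrations in triplicate.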
(In general: Calcium assays in cells follow changes in intracellular calcium, usually with a dye or a luminescent sensor.)

Assay [3] concerns the target KiSS-1 receptor (Homo sapiens) (UniProt Q969F8). In words: Human kisspeptin (KISS1R) small molecule agonists, calcium flux assay in KISS1R-HEK293 cells (AID 1920064; active = well fitted curve in the direction sought with a large enough effect in the repeat runs; an effect the other way counts as inactive or inconclusive). In outline: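 Cells plated and incubated 18 h; dye added, 1 h at 37 C; compounds in DMSO pinned in; signal read at 480/540 nm every second for 3 min. Each compound tested at 15 concentrations in triplicate.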

Assay [4] in a line: G protein-coupled receptor (GPCR) small molecule agonists, calcium flux assay: HEK293 wild type cell line counter screen (AID 1920065). An outline of the steps: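 Counter-screen of the Tox21 10K library for non-specific calcium release: dye-loaded cells received compounds in DMSO and were monitored by kinetic fluorescence (480/540 nm, 3 min). Fifteen concentrations, run in triplicate.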

The nature of assay [5]: p53 small molecule agonists, cell-based qHTS assay with human liver microsomes: qHTS cell viability counter screen (AID 1963579). Note: nearly all actives have a fitted effect of over 45% in size. Note: potency is the fitted concentration of half-maximal effect. In outline: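 p53RE-bla cells (4,000/well) were pre-incubated 5 h at 37 C, then given compounds in DMSO plus human liver microsomes (0.5 mg/mL final) and NADPH (0.5 mg/mL final) for 16 h at 37 C. Viability was read by CellTiter-Glo luminescence.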

Assay [6] can be described thus: p53 small molecule agonists, cell-based qHTS assay with rat liver microsomes: qHTS cell viability counter screen (AID 1963580). Note: nearly all actives have a fitted effect of over 45% in size. In outline:
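HCT-116 p53RE-bla, 4,000 cells/well, 5 h pre-incubation; cpd + rat liver microsomes 0.5 mg/mL + NADPH 0.5 mg/mL (final); 16 h, 37 C; CellTiter-Glo, 30 min RT; luminescence.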

Assay [7] in a line: p53 small molecule agonists, cell-based qHTS assay: qHTS cell viability counter screen (AID 1963581). Note: nearly all actives have a fitted effect of over 45% in size. In outline: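 Cells: HCT-116 with p53 response element-driven beta-lactamase. Treatment: 16 h, 37 C, compounds in DMSO. Read: CellTiter-Glo luminescence after 30 min RT.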
Assay [8] can be described thus: cAMP Responsive Elements (CRE) small molecule agonists, cell-based qHTS assay (AID 1963590). In outline:
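Agonist mode qHTS in CRE-bla HEK 293T cells: compounds dosed from DMSO for 3 h at 37 C/5% CO2, followed by LiveBLAzer B/G FRET substrate for 2 h at room temperature.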

Assay [9] is described as follows: cAMP Responsive Elements (CRE) small molecule antagonists, cell-based qHTS assay (AID 1963591; active = well fitted inhibition curve with a large enough effect in the signal ratio in the repeat runs, not every such curve was filed as active; the % refers to the signal ratio). An outline of the steps:
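Antagonist mode: test compounds are co-incubated with the adenylyl cyclase activator NKH477 (0.25 uM final) on CRE-bla HEK293T cells for 3 h at 37 °C, followed by LiveBLAzer substrate loading.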

In assay [10] the target is Beta-2 adrenergic receptor (Homo sapiens) (UniProt P07550). In words: Adrenergic beta2 receptor (ADRB2) small molecule antagonists, cell-based qHTS assay (AID 1963592). Note: series mostly up to about 92 µM; nearly all actives have a fitted effect of over 50% in size. An outline of the steps: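 Cells (CHO, stable ADRB2 overexpression) incubated 18-20hr at 37C; compounds added from DMSO; agonist mix (1nM isoproterenol, 100uM IBMX, 25uM Ro-20-1724) added; 0.5hr RT; d2-cAMP and anti-cAMP-cryptate added; 1hr RT; 665/615 nm read.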

Assay [11] has the same target. In words: Adrenergic beta2 receptor (ADRB2) small molecule agonists, cell-based qHTS assay (AID 1963593).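 Note: CHO cells stably overexpressing human ADRB2.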 An outline of the steps: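 CHO cells stably over-expressing ADRB2 were plated overnight at 37C, then dosed with compounds plus a stimulation mix containing 100uM IBMX and 25uM Ro-20-1724 for 0.5hr at room temperature. cAMP was measured by HTRF competition, 1hr.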

Assay [12] has as its target D(2) dopamine receptor (Homo sapiens) (UniProt P14416). In words: Dopamine D2 receptor (DRD2) small molecule agonists, cell-based qHTS assay (AID 1963594). Note: nearly all actives have a fitted effect of over 35% in size. An outline of the steps:
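cAMP accumulation in DRD2-HEK293 cells measured by HTRF after 1 h detection; compounds added 10 min before NKH477 (200nM […]) forskolin-analogue stimulation, 30 min at room temperature, with Ro20-1724 present at 0.1 mM final.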

Assay [13] shares this target. In words: Dopamine D2 receptor (DRD2) small molecule antagonists, cell-based qHTS assay (AID 1963595; active = well fitted inhibition curve with a large enough effect in the signal ratio in the repeat runs, with a control signal flat; the % refers to the signal ratio). In outline: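 HEK293 cells stably expressing DRD2, preincubated with 0.1 mM Ro20-1724 and compounds 10 min, were stimulated with 200 nM NKH477 plus 12 nM quinpirole for 30 min at room temperature; cAMP measured by HTRF (665/620 nm).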
A short description of assay [14]: p53 small molecule agonists, cell-based qHTS assay with human liver microsomes (AID 1963577). Note: potency is the fitted concentration of half-maximal effect. An outline of the steps: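 p53RE-bla reporter cells were pre-incubated 5 h at 37 C, then treated with compounds plus human liver microsomes (0.5 mg/mL final) and NADPH (0.5 mg/mL final) for 16 h at 37 C. Beta-lactamase activity was read by LiveBLAzer fluorescence after 2 h at room temperature.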

Assay [15] is described as follows: p53 small molecule agonists, cell-based qHTS assay with rat liver microsomes (AID 1963578). In outline:
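p53RE-bla cells were exposed to compounds together with rat liver microsomes (0.5 mg/mL final) and NADPH (0.5 mg/mL final) for 16 h at 37 C, then read by LiveBLAzer beta-lactamase fluorescence after 2 h at room temperature.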

Assay [16] can be described thus: p53 small molecule agonists, cell-based qHTS assay (AID 1963582; active = well fitted activation curve with a large enough effect in the signal ratio in the repeat runs, not every such curve was filed as active; the % refers to the signal ratio). In outline:
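Quantitative HTS in p53RE-bla cells: after a 5 h settling period, compounds delivered in DMSO were left on cells for 16 h at 37 C, and reporter induction was measured as fluorescence following 2 h substrate loading.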

The target in assay [17] is 5-hydroxytryptamine receptor 2A (Homo sapiens) (UniProt P28223). In words: 5-hydroxytryptamine receptor 2A (HTR2A) small molecule antagonists, cell-based qHTS assay (AID 1963586). Note: nearly all actives have a fitted effect of over 45% in size. An outline of the steps:
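Antagonist-mode intracellular calcium assay: DOI (4 nM) added after 5 min compound pre-incubation at room temperature to dye-loaded HTR2A-CHO cells. Fluorescence followed for 3 min, sampled every second.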

The target in assay [18] is Muscarinic acetylcholine receptor M1 (Homo sapiens) (UniProt P11229). In words: Cholinergic receptor muscarinic 1 (CHRM1) small molecule antagonists, cell-based qHTS assay (AID 1963588). Note: nearly all actives have a fitted effect of over 40% in size. An outline of the steps:
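CHRM1-CHO calcium-flux assay, antagonist mode. Cells were seeded 18 h, dye-loaded 1 h at 37 C and given compound for 5 min at RT, then acetylcholine was added at 50nM. FDSS fluorescence was read 3 min; 15 concentrations, three runs.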

For assay [19] the target is unchanged. In words: Cholinergic receptor muscarinic 1 (CHRM1) small molecule agonists, cell-based qHTS assay (AID 1963589). Note: nearly all actives have a fitted effect of over 35% in size. In outline: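 Agonist-mode qHTS in CHO cells stably carrying human muscarinic M1. Intracellular calcium is tracked by fluorescence every second after compound transfer; each compound runs at 15 concentrations in three independent runs.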
Assay [20] deals with 5-hydroxytryptamine receptor 2A (Homo sapiens) (UniProt P28223). In words: 5-hydroxytryptamine receptor 2A (HTR2A) small molecule agonists, cell-based qHTS assay (AID 1963587). Note: nearly all actives have a fitted effect of over 30% in size. In outline: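 Kinetic calcium-flux fluorescence (2 min, 1 sec intervals) after compound addition in agonist mode. HTR2A-CHO cells were cultured 18 h, then dye-loaded 1 h at 37 C.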
Sequence of 5-hydroxytryptamine receptor 2A (Homo sapiens) (P28223 whole entry, looked up): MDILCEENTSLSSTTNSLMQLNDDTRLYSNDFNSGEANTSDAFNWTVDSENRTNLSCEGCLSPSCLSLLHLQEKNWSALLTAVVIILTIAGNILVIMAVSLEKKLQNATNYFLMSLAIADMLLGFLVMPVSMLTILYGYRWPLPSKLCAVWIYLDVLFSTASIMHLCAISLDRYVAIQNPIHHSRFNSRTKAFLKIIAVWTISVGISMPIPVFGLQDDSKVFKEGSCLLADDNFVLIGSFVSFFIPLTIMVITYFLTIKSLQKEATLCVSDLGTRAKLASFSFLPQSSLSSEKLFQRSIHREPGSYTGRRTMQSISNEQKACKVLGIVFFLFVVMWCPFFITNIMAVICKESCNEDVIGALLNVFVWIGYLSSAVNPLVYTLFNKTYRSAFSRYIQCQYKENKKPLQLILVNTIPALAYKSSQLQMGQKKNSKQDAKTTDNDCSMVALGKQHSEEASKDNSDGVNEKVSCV

Sequence of KiSS-1 receptor (Homo sapiens) (Q969F8 whole entry, looked up): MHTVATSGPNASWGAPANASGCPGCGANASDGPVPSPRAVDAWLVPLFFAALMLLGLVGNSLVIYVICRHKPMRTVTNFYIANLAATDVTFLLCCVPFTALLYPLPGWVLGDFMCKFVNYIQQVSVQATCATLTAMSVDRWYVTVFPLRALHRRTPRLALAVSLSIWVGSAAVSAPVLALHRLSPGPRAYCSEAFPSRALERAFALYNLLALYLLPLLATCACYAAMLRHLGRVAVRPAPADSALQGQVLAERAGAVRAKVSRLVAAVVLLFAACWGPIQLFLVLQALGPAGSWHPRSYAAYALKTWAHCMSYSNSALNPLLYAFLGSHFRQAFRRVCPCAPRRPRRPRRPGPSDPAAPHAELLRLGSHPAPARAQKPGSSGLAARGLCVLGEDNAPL
Sequence of Gonadotropin-releasing hormone receptor (Homo sapiens) (P30968 whole entry, looked up): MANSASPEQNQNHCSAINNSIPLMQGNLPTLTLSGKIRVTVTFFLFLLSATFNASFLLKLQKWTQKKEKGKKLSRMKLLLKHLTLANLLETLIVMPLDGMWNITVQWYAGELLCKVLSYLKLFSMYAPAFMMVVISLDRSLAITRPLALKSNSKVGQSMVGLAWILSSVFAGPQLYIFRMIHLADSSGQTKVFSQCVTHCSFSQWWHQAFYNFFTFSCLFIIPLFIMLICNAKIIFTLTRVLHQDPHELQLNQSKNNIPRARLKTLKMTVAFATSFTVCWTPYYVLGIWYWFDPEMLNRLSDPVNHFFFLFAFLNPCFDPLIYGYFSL
Sequence of Muscarinic acetylcholine receptor M1 (Homo sapiens) (P11229 whole entry, looked up): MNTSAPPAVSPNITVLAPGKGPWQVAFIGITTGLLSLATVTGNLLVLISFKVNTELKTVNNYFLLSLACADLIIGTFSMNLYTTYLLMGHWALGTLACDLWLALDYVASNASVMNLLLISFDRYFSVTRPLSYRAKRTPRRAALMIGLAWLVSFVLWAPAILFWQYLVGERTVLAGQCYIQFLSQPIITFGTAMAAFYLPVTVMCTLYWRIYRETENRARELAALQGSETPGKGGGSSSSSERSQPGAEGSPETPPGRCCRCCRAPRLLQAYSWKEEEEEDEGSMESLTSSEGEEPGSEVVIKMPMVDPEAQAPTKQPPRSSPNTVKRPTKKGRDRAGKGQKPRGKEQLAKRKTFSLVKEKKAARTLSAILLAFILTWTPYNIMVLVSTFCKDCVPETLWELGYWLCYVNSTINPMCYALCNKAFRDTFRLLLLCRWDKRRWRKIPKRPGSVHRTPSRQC
Sequence of Beta-2 adrenergic receptor (Homo sapiens) (P07550 whole entry, looked up): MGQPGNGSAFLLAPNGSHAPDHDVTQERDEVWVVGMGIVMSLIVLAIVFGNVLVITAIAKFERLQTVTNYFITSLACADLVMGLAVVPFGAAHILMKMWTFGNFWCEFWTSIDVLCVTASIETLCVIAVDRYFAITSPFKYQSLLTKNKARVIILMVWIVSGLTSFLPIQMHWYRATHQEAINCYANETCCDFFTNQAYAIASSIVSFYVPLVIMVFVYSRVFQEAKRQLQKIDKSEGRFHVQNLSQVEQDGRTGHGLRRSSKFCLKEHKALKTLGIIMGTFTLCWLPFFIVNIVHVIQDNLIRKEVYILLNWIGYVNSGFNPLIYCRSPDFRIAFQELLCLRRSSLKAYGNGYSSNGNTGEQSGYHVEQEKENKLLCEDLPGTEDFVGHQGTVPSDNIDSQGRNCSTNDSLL
Sequence of D(2) dopamine receptor (Homo sapiens) (P14416 whole entry, looked up): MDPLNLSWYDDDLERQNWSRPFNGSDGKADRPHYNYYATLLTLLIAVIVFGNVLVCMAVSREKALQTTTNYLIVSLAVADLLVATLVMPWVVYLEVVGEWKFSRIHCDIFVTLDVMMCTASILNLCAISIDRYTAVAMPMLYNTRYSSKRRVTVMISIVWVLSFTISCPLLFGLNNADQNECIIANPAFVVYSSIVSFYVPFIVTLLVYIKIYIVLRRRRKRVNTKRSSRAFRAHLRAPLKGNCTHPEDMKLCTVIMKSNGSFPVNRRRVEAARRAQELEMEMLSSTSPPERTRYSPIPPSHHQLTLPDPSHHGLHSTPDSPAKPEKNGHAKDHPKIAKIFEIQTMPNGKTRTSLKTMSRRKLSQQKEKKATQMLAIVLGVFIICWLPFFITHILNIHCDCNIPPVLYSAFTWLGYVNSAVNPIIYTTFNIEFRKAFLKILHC

With `NNc1ccccc1`, the Potency entry in assay [1], in assay [2], in assay [3], in assay [4], in assay [5] and in assay [6] was “inactive” in each case. Also, the Potency result in [7], in assay [8], in assay [9], in assay [10], in assay [11] and in [12] was “inactive” in each case. The Potency entry in assay [13] is “inactive”.
For the compound `CCNc1nc(NC(C)(C)C)nc(SC)n1`, the Potency result in assay [1], in assay [2], in assay [3], in assay [4], in [14] and in [15] was “inactive” each time. For the same compound, the Potency entry in [5], in [7], in assay [16], in [17], in assay [18] and in assay [19] was “inactive” each time. Also, the Potency result in [8], in [10], in [12] and in assay [13] was “inactive” throughout.
In the case of `CN(CCO)CCO`, the Potency entry in [1], in assay [2], in [3], in assay [4], in [14] and in assay [15] was “inactive” each time. The Potency result in assay [5], in assay [7], in assay [16], in assay [17], in [20] and in [18] was “inactive” in each case. For the same compound, the Potency entry in [19], in assay [8], in [9], in assay [10], in [12] and in assay [13] was “inactive” each time.
Regarding `Sc1ccccc1`, the Potency entry in assay [1], in assay [2], in assay [3], in assay [4], in [5] and in assay [6] was “inactive” each time. Further, the Potency result in assay [7], in assay [17], in assay [20], in assay [18], in assay [19] and in assay [8] was “inactive” throughout. Besides, the Potency entry in assay [9], in [10], in [11], in [12] and in [13] was “inactive” in each case.
`CN(C)CCC#N`: the Potency entry in assay [1], in assay [2], in assay [3], in assay [4], in assay [14] and in assay [15] was “inactive” each time. Also, the Potency result in assay [6], in assay [7], in [16], in assay [17], in [20] and in [18] was “inactive” throughout. Moreover, the Potency result in assay [19], in assay [9], in [10], in assay [12] and in [13] was “inactive” each time.
Turning to `[CH3][Sn]([Cl])([Cl])[Cl]`, the Potency result in assay [1], in [2], in assay [3], in assay [4], in [14] and in assay [15] was “inactive” in each case. Also, the Potency result in assay [5], in assay [7], in [16], in assay [17], in [20] and in [18] was “inactive” throughout. In addition, the Potency entry in assay [19], in assay [8], in [9], in assay [10], in assay [11] and in assay [12] was “inactive” throughout.
As to `CCOP(=S)(OCC)OP(=S)(OCC)OCC`, the Potency entry in assay [1], in assay [2], in assay [3], in [4], in assay [5] and in assay [6] was “inactive” in each case. Further, the Potency result in [7], in assay [17], in assay [20], in assay [18], in assay [19] and in assay [8] was “inactive” each time. For the same compound, the Potency entry in assay [9], in assay [10], in [11], in assay [12] and in [13] was “inactive” in each case. Further, in [14], the Potency is 18.2 µM (active).
Turning to `CCCCn1cc[n+](C)c1`, the Potency result in assay [1], in assay [2], in assay [3], in [4], in [6] and in assay [7] was “inactive” each time. Besides, the Potency result in [17], in assay [20], in assay [18], in [19], in assay [8] and in assay [9] was “inactive” each time. Further, the Potency result in [11], in [12] and in assay [13] was “inactive” each time. Also, the Potency result in assay [5] was “inactive and 40.8 µM (active)”.
